Measured values published in PubChem BioAssay AID1211 (NMMLSC, 2008).
The source made the active and inactive calls. No rule for the calls is given here.

These compounds were tested against Estrogen receptor (Homo sapiens) (UniProt P03372) (assay: displacement of fluorescent estrogen from ERalpha – cell-based, Cos7 ERalpha-GFP, flow cytometry, primary screen (AID 1211;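 also: 0% = DMSO vehicle wells and 100% = no E2-Alexa633 signal left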)). Settings: fluorescent ligand competition, at 10 µM, active compounds read high.
Chain of Estrogen receptor (Homo sapiens) (P03372 whole entry, looked up): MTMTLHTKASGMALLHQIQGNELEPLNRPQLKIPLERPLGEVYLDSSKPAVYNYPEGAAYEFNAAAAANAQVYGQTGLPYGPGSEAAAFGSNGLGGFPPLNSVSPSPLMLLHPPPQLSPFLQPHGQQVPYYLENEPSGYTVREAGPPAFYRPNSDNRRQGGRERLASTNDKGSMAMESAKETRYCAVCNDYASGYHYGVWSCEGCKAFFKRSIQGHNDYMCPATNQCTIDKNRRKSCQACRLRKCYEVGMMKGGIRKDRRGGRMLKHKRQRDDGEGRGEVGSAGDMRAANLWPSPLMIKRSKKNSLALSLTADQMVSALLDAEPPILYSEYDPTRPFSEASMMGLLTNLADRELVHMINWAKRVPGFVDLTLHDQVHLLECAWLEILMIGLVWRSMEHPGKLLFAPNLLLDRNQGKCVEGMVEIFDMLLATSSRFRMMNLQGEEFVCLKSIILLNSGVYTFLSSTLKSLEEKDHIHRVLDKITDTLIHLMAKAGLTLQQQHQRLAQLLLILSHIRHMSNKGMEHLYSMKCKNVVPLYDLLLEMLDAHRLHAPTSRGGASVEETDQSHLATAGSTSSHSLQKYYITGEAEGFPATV

Inhibition of ligand binding, inactive:
CC(=O)c1ccc2c(c1)C1C=CCC1C(c1ccc(S(=O)(=O)N3CCOCC3)cc1)N2 (stereo not drawn) 0%
Cc1ccc(S(=O)(=O)N2CCCCC2)cc1C(=O)Nc1ncn[nH]1 21%
COc1ccc2[nH]c3nc(SCc4nnc(-c5ccc(C)cc5)o4)nnc3c2c1 64%
c1ccc(OCc2nnc3sc(C4COc5ccccc5O4)nn23)cc1 (stereo not drawn) 0%
CCCc1c(C(=O)OCC)[nH]c2c1C(=O)CC(c1ccccc1)C2 (stereo not drawn) 27%
CCCNCC1COc2ccccc2O1 (stereo not drawn) 2%
CCCc1nnc2n1N=C(c1ccc(-c3cc(Cl)ccc3Cl)o1)CS2 47%
COc1cc([N+](=O)[O-])cc2c1NC(c1ccccc1)C1CC=CC21 (stereo not drawn) 0%
Cc1ccc(-c2n[nH]c(=S)n2/N=C/C=C\c2ccccc2[N+](=O)[O-])cc1 40%
CCOc1ccc(NS(=O)(=O)c2ccc3c(c2)[C@H]2C=CC[C@H]2[C@@H](c2cccc([N+](=O)[O-])c2)N3)cc1 0%
Cc1ccc(S(=O)(=O)Cc2ccc(C(=O)O)o2)cc1 34%
CCOc1cc2c(c([N+](=O)[O-])c1)NC(c1ccc(Cl)cc1)C1CC=CC21 (stereo not drawn) 0%
Cc1ccc(NC(=O)CSc2nnnn2-c2ccc3c(c2)OCO3)cc1C 33%
CCc1cc2c3c(c(=O)oc2cc1OCC(=O)OC)CCCC3 3%
CCOC(=O)N1CCN(c2ccc(O)cc2)CC1 57%
COc1cc([N+](=O)[O-])cc2c1NC(c1ccc(Br)cc1)C1CC=CC21 (stereo not drawn) 0%
Cc1ccc2c(c1C)NC(C(=O)O)C1CC=CC21 (stereo not drawn) 0%
CCOC(=O)C1CCCN(C(=O)c2ccc(CS(=O)(=O)c3ccc(C)cc3)o2)C1 (stereo not drawn) 30%
CCc1nc2sc3ccccc3c(=O)c2c(=O)n1Cc1ccco1 0%
COc1cccc(-c2cc(C(=O)Nc3cc(C)nn3-c3ccccc3)no2)c1 30%
c1coc(C2Nc3ccccc3C3OCCC23)c1 (stereo not drawn) 41%
Cc1ccn2c(NCc3ccc4c(c3)OCO4)c(-c3ccc(O)cc3)nc2c1 32%
Cc1ccc(N=Cc2c(O)n(-c3ccc4c(c3)OCO4)c(=O)c3ccccc23)cc1 49%
CC(C)C1CC(CCNCc2ccc3c(c2)OCO3)(c2ccccc2)CCO1 (stereo not drawn) 26%
CCOC(=O)c1c(N)sc2c1CC(C)(C)NC2(C)C 8%
COc1ccc(Cn2c(=O)[nH]c3cc(C(=O)NCc4ccc5c(c4)OCO5)ccc3c2=O)cc1 23%
CCc1oc2ccccc2c1C(=O)c1cc(Br)c(O)c(Br)c1 0%
CCC1=NN2C(=N)/C(=C\c3ccc(SCc4ccco4)o3)C(=O)N=C2S1 22%
Nc1ccc(-c2nc3c(Cl)c(N)ccc3[nH]2)cc1 14%
O=C(NCc1ccco1)c1cc2c(s1)CSC2 24%
O=C(CSc1nc2ccccc2c(=O)[nH]1)c1ccc(O)c(O)c1 14%
CCSc1nc2c(cnn2-c2ccc(C)cc2)c(=O)[nH]1 22%
COc1ccc2c(c1)c(=O)oc1cc(OCC(=O)N3CCC(C)CC3)ccc12 0%

Inhibition of ligand binding, active:
COc1ccc(C(=O)N/N=C(\C)c2ccc3c(c2)C2C=CCC2C(c2ccccc2)N3)cc1 (stereo not drawn) 73%
CC(C)(C)NC(=O)c1ccc2c(c1)C1C3CCC(C3)C1C(c1ccccc1)N2 (stereo not drawn) 70%
Cc1nn(-c2ccccc2)c(/N=C/c2ccc(O)cc2)c1-c1ccccc1 77%
O=C(O)c1ccc2c(c1)C1C=CCC1C(c1cc3c(cc1Br)OCO3)N2 (stereo not drawn) 79%
CCCCOC(=O)c1c(C)oc2ccc(NS(=O)(=O)c3ccc4c5c(cccc35)C(=O)N4)cc12 66%
